Bioassay records deposited in PubChem by National Center for Advancing Translational Sciences (NCATS).
3T3 cytotox: NIH 3T3 cell cytotoxicity; NIH 3T3 viability, CellTiter-Glo ATP luminescence, 48-72 h; Potency, µM (series often up to 96.7 µM), for inactives: top-dose activity change, negative = cytotoxicity, usual class: inhibitors; actives 4.3% (n = 94,000); AID 1345082; also: nearly all actives have a fitted effect of over 55% in size
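NIH 3T3 cells at 400 cells/well received 23 nL of compound by pintool and were incubated 48 or 72 h at 37 °C. Viability was read as ATP-coupled CellTiter-Glo luminescence.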
HEK cytotox: cytotoxic compounds in HEK 293 cells; Potency, µM (highest dose often 115 µM), for inactives: top-dose activity change, negative = cytotoxicity, most hits filed as inhibitors; HEK 293 viability, ATP luminescence (CellTiter-Glo), 48-72 h; actives 6.6% (n = 94,000); also: nearly all actives have a fitted effect of over 60% in size
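Viability of HEK 293 cells, plated at 250 cells/well, was judged by cellular ATP after compound treatment for 48 or 72 hr. Luminescence was imaged 10 min after CellTiter-Glo addition at room temperature.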
NPR1 antag: blocks ANP-stimulated signaling of human Npr1 receptor; HEK293 hNpr1 GloSensor cGMP, ANP-stimulated luminescence; P16066; actives 1.6% (n = 76,000); Potency, µM (series often up to 46.3 µM), inactives show at the highest dose activity change, negative = inhibition, actives largely listed as inhibitors; calls by dose curve; also: nearly all actives have a fitted effect of over 60% in size
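Compound pre-incubated 30 min at room temperature on GloSensor-loaded HEK293 cells stably carrying hNpr1 and the pGS-40F cGMP biosensor. Stimulation uses hNppA at 0.1 nM final; luminescence is taken at baseline and 20 min post-agonist.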
FLuc inh: inhibitors of firefly (Photinus pyralis) luciferase. P08659. Potency, µM (doses to about 115 µM), usual class: inhibitors. purified P. pyralis luciferase, luminescence, biochemical. actives 2.5% (n = 76,000). AID 1347043; also: nearly all actives have a fitted effect of over 65% in size
Target sequence (P08659 whole entry, looked up): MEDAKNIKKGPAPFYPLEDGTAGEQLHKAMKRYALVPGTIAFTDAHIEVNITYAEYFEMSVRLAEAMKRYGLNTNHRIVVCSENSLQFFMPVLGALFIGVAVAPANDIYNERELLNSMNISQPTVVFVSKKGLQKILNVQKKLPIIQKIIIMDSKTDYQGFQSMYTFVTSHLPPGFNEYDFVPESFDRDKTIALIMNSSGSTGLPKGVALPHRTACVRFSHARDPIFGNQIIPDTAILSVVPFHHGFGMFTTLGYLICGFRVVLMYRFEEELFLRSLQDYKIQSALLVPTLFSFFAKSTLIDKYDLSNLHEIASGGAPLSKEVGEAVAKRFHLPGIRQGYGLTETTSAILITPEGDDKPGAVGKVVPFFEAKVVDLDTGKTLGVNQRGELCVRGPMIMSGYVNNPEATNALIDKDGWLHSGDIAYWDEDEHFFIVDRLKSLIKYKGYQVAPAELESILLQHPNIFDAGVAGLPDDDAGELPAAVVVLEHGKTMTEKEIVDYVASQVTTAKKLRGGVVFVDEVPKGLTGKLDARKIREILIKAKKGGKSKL
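Luminescence read by CCD imager after adding enzyme (10nM final) to wells holding compound, titrated in qHTS. Substrates 10uM each D-luciferin and ATP; buffer 50mM Tris acetate pH 7.5, 10mM Mg acetate, Tween-20, BSA.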
Numbers without * were called inactive; i = inactive; ? = inconclusive; · = not tested or not shown; ! = a repeat was not active; [ ] = dose if it differs, or a comment. This is a sample that favours compounds with a hit; in the whole collection about 11% have one here. Unless noted, calls follow the shape of the dose curve; as a rule, active = well fitted curve in the direction sought with a large enough effect; inconclusive = small, poorly fitted or top-dose-only effect, or another doubt; inactive = no such curve, though single readings can be large; an effect the other way counts as inactive or inconclusive. % is scaled to controls: 0 for no effect and ±100 for the full control effect; potency is read from the fitted curve at half-maximal effect.

SMILES	3T3 cytotox	HEK cytotox	NPR1 antag	FLuc inh
CC(=O)Nc1ccc(OCC(=O)NC2CCN(Cc3ccccc3)CC2)nc1	-20%	-17%	2%	i
COCCOCC(=O)N1CC(Oc2ccc(-c3noc(-c4ccccc4)n3)cc2)C1	?	?	10µM*	?
Cc1nn2c(c1-c1cccnc1N1CCOCC1)N(CC1CC1)CCC2	40µM*	?	-5%[70.6 µM]	i
COCCn1cc(C(=O)NC2CCCc3c2[nH]c2ccccc32)c2ccccc2c1=O (stereo unspecified)	?	45µM*	-6%	i
Cc1ccccc1-n1nc(C)c(CCC(=O)N(C)C(C)C)c1Oc1ccccc1F	?	45µM*	-19%	i
COc1cccc(Nc2cc(-c3cccs3)nc3c(C)noc23)c1	79µM*	100µM*	-10%[70.6 µM]	i
COc1ccc(CC(=O)NC2CCN(c3cc(-c4ccc(Cl)cc4)[nH]n3)CC2)cc1	?	?	?	i
O=C1NCc2ccccc2CC12CCN(CCc1ccccc1)CC2	-17%	?	·	·
O=C(Nc1nccs1)[C@@H]1C[C@@H](c2ccc(F)cc2)N(Cc2ccccc2)C1	?	40µM*	?	i
CN(c1ccccc1)c1ccc2nnc(-c3cc(C(=O)NCC4CCCO4)ccn3)n2n1 (stereo unspecified)	?	-24%[172 µM]	-4%[70.6 µM]	i
CN(C)c1ccc(-c2ccnc(N[C@H]3CO[C@H]4[C@@H]3OC[C@@H]4NC(=O)NCc3ccccc3)n2)cc1	22µM*	32µM*	-12%	?
O=C(NC1CCCN(c2cc(-c3ccc(F)cc3)[nH]n2)C1)c1c[nH]c2ccccc12 (stereo unspecified)	?	?	-23%	22µM*
Cc1nc2ccc(C(=O)NCc3cccnc3Oc3ccccc3C)cc2[nH]1	50µM*	?	-20%	i
Cc1ccc(C(=O)N2CCC(C(=O)N3CCC(c4nc5ccncc5[nH]4)CC3)CC2)cc1	-28%	-13%	·	·
O=c1c2nc(NCc3ccccc3)ccc2ncn1Cc1ccccc1	35µM*	?	2%[70.6 µM]	i
COc1ccccc1NC(=O)Cn1c(N2CCN(c3ccccc3)CC2)nc(C)cc1=O	?	?	-7%	i
O=C(N1CCC(Cc2noc(-c3ccc(F)cc3)n2)C1)C1(c2ccccc2)CC1 (stereo unspecified)	?	40µM*	·	·
Cc1cn2c(=O)cc(CN3CC[C@@](C)(O)[C@@H](O)C3)nc2s1	-19%	-24%	-5%	i
O=C(NCc1ccccc1)C1CCc2nnc(CN[S+](=O)([O-])c3ccccc3Cl)n21 (stereo unspecified)	-9%	i	·	·
CC1=C[C@@H](CN2CCN(CCO)CC2)[C@H](C(C)C)C[C@H]1Cc1nnc(-c2ccccc2F)o1	?	?	1%	i
CN(Cc1ccc(-c2ccccc2)cc1)Cc1ccc(N(C)C)cc1	-28%	?	-10%	i
COc1cc(OC)cc(C(=O)N2CCCC(n3cc(-c4nc(-c5ccccc5)no4)nn3)C2)c1 (stereo unspecified)	?	?	-10%	i
O=C(c1nnc(COc2cc(F)cc(F)c2)n1-c1ccccc1)N1CCC[C@@H]1c1nc2ccccc2[nH]1	32µM*	?	0%	i
Cc1ccc(-c2cn3c(n2)CO[C@@H](CNC(=O)c2ccc(Cl)cc2)C3)cc1	?	?	?	40µM*
Cc1nc(-c2c3n(c(=O)n(Cc4ccc(Cl)cc4)c2=O)CCCC3)no1	-13%	-1%	-1%	i
SMILES	3T3 cytotox	HEK cytotox	NPR1 antag	FLuc inh
CCc1cccc(NC(=O)CN2C(=O)NC(c3ccc(C)cc3)C3=C2COC3=O)c1 (stereo unspecified)	?	28µM*	-16%	i
Cc1nn(-c2ccccc2)c2c1C(C)N(C1CCN(C(=O)c3ccc(Cl)nc3)CC1)C2=O (stereo unspecified)	35µM*	?	·	·
COc1ccc(CN2CCC3(C2)C(=NC2CCCCC2)NC(=O)N3c2cccnc2)cc1 (stereo unspecified)	32µM*	i	·	·
Cc1cc(C)cc(-c2ccc(CN3CC4CCC(C3)N4c3ccc(C(F)(F)F)cc3)cc2)c1	-18%	-3%	·	·
Cc1noc2c(-c3cccnc3NCCN(C)C)cc(-c3ccccc3)nc12	45µM*	89µM*	1%[70.6 µM]	i
CCCCc1ccc(NC(=O)CN2C(=O)NC(c3ccc(Cl)cc3)C3=C2COC3=O)cc1 (stereo unspecified)	20µM*	20µM*	-21%	i
